# Hits are enriched below; roughly 2.4% of the tested compounds scored in any of these assays.
# TDP1 block: blocks human tyrosyl-DNA phosphodiesterase 1 | recombinant TDP1, AlphaScreen DNA substrate cleavage | Potency, µM (highest dose often 130 µM), for inactives: top-dose activity change, negative = inhibition, usual class: inhibitors | hit rate 0.28% among 350,000; also: potency is read from the fitted curve at half-maximal effect; % is scaled to controls: 0 for no effect and ±100 for the full control effect; nearly all actives have a fitted effect of over 40% in size
#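 Signal: AlphaScreen proximity between streptavidin donor and anti-FITC acceptor beads on intact substrate. Reaction: Tdp1 1 nM, substrate 15 nM final, 5 min RT after 15 min compound preincubation.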
# Pol eta inh-1: inhibitors of human DNA polymerase eta | Q9Y253 | AID 588591 | recombinant Pol eta, fluorescent DNA replication assay | Potency, µM (top dose mostly 114 µM), for the others: top-dose activity change, negative = inhibition, hits mostly inhibitors | hit rate 1.2% among 390,000; also: potency is read from the fitted curve at half-maximal effect; % is scaled to controls: 0 for no effect and ±100 for the full control effect
#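 Pol eta (10 nM) was preincubated with compounds for 15 min at room temperature, after which fluorescent replication substrate (50 nM final) was added to start the reaction. Fluorescence was read kinetically at 0 and 10 min.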
# FEN1 inhibitor: blocks human flap endonuclease 1. P39748. Recombinant FEN1 flap cleavage, fluorescence, 15 min. Potency, µM (top dose mostly 114 µM), for inactives: at the top dose activity change, negative = inhibition, most hits filed as inhibitors. hit rate 0.35% among 390,000. AID 588795; also: potency is read from the fitted curve at half-maximal effect; % is scaled to controls: 0 for no effect and ±100 for the full control effect; nearly all actives have a fitted effect of over 65% in size
#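 Reaction started by adding substrate (50 nM final) to 10 nM enzyme after 15 min room-temperature compound preincubation. Reads at 0 and 15 min, with data normalized and fitted to a four-parameter Hill equation.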
# Pol beta inh: blocks human DNA polymerase beta activity. Pol beta primer extension/strand displacement, fluorescence kinetic. Potency, µM (top dose mostly 114 µM), without a hit: at the highest dose activity change, negative = inhibition, most hits filed as inhibitors. hit rate 1.3% among 340,000. AID 485314; also: potency is read from the fitted curve at half-maximal effect; % is scaled to controls: 0 for no effect and ±100 for the full control effect
#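 Human Pol beta at 10 nM; strand-displacement substrate 50 nM final. Compound exposure 15 min at room temperature before start, reaction 10 min at room temperature.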
# Pol iota inh: inhibitors of human DNA polymerase iota. Q9UNA4. Pol iota fluorescent replication assay, 10 min. Potency, µM (titrated, usually from 115 µM), for inactives: at the top dose activity, negative = inhibition, most hits filed as inhibitors. hit rate 1% among 390,000; also: potency is read from the fitted curve at half-maximal effect
# Target sequence (Q9UNA4 whole entry, looked up): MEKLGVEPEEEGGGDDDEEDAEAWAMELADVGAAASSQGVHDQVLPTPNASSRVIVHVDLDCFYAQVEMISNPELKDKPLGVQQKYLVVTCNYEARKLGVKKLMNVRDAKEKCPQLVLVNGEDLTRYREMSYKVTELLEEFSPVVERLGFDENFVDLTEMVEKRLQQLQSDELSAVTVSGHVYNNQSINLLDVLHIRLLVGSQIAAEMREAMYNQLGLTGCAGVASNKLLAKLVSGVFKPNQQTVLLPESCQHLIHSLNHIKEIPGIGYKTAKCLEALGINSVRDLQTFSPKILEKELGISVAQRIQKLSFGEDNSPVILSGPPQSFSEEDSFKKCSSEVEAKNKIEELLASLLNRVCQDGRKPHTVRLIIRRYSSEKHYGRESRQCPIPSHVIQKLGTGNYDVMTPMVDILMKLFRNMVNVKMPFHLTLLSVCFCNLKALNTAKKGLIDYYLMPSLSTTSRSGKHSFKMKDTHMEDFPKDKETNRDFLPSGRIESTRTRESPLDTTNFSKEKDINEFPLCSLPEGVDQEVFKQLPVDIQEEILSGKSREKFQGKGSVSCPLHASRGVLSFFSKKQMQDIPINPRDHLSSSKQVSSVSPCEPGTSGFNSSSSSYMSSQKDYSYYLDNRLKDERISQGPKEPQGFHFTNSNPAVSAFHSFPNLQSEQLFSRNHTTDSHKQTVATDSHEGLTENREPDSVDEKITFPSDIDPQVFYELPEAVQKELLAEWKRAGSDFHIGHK
#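 Fluorescent replication assay read twice, at 0 min and 10 min after adding 50 nM (final) substrate. Enzyme (10 nM) and compounds were first incubated 15 min at room temperature; enzyme-free buffer wells were negative controls.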
# Pol kappa inh-1: inhibitors of human DNA polymerase kappa. AID 588579. hit rate 0.53% among 400,000. purified Pol kappa, fluorescent DNA synthesis assay, 10 min. Potency, µM (series often up to 107 µM), inactives show at the highest dose activity, negative = inhibition, actives largely listed as inhibitors; also: potency is read from the fitted curve at half-maximal effect; % is scaled to controls: 0 for no effect and ±100 for the full control effect
#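 10 nM Pol kappa was preincubated with compounds for 15 min at room temperature. Reaction started with 50 nM (final) substrate. Fluorescence read kinetically at 0 and 10 min.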
# GALK inh confirm: confirmation of human galactokinase (GALK) inhibitors; shares compounds with Pol eta inh-1; purified GALK, Kinase-Glo ATP depletion luminescence; Potency, µM (series often up to 115 µM), for inactives: top-dose activity, negative = inhibition, usual class: inhibitors; hit rate 70% among 150; AID 2015
# Redox cycling: generates H2O2 by redox cycling, flagging GALK artifacts. shares compounds with Pol eta inh-1. Phenol red-HRP H2O2 redox cycling, absorbance 600 nm. Potency, µM (titrated, usually from 115 µM), without a hit: top-dose activity change, negative = H2O2 signal, usual class: inhibitors. hit rate 40% among 150
# HEK293 viability: counter-screen for GALK inhibitors: HEK293 cell cytotoxicity; shares compounds with Pol eta inh-1; HEK-293 viability, ATP luminescence (CellTiter-Glo), 24/48 h; Potency, µM (doses to about 46.1 µM), for inactives: top-dose activity change, negative = cytotoxicity, usual class: inhibitors; hit rate 10% among 170; AID 2547; also: potency is read from the fitted curve at half-maximal effect; % is scaled to controls: 0 for no effect and ±100 for the full control effect
# Pol kappa inh-2: Pol kappa (human) inhibition, cherry-pick confirmation. shares compounds with Pol eta inh-1. purified Pol-kappa, fluorescent strand-displacement substrate. AID 720501. hit rate 76% among 920. Potency, µM, actives largely listed as inhibitors; also: potency is read from the fitted curve at half-maximal effect
# Pol eta inh-2: Pol eta (human) inhibition, cherry-pick confirmation. shares compounds with Pol eta inh-1. Potency, µM, hits mostly inhibitors. Pol eta primer extension, TAMRA/BHQ fluorescence, 10 min. hit rate 64% among 2,600. AID 720502; also: potency is read from the fitted curve at half-maximal effect
# Active calls of the source: *; ? = inconclusive; / = no result shown; [ ] = another dose, or the depositor's remark. Calls follow the shape of the dose curve; as a rule, active = well fitted curve in the direction sought with a large enough effect; inconclusive = small, poorly fitted or top-dose-only effect, or another doubt; inactive = no such curve, though single readings can be large; an effect the other way counts as inactive or inconclusive.
SMILES,TDP1 block,Pol eta inh-1,FEN1 inhibitor,Pol beta inh,Pol iota inh,Pol kappa inh-1,Pol eta inh-2,others
C1NNCC12CNNC2,/,/,15%,/,18%,-3%,/,
C=C(C)Cn1c(SCC(=O)c2ccc(OC)cc2)nc2sc3c(c2c1=O)CCCC3,/,-6%,-21%,20%,?,?,/,
CCOC(=O)c1cc(-c2ccc(/C=C3/C(=O)N(c4ccc(C(=O)O)cc4)N=C3C)o2)ccc1Cl,/,18µM*,-21%,-13%,1.4µM*,?,/,GALK inh confirm=21µM*;Redox cycling=12µM*;HEK293 viability=14%
CC(C)CCOc1ccc(N)cc1,21%,/,/,/,/,-9%[60.1 µM],/,
Cc1ccc(S(=O)(=O)N2[C@@H](c3ccc(C(C)(C)C)cc3)C(C(=O)O)=CC[C@H]2c2ccc(C(C)C)cc2)cc1,-19%,40µM*,?,/,?,?,54*,Pol kappa inh-2=75*
COC(=O)/C(C(C)=O)=C(\C=C\N(C)C)N(C)C,2%,-8%,0%,17%,24%,-3%,/,
COC(=O)C1C2C=CC3(CN(c4cccc(C)c4)C(=O)C13)O2 (stereo not given),-12%,35µM*,2%,-28%,?,-25%,?,
COc1cccc(-c2[nH]nc3c2C(c2ccsc2)C(C#N)=C(N)O3)c1 (stereo not given),5%,-17%,-2%,-1%,-6%,-9%,/,
O=C(Nc1nc(-c2cccs2)cs1)C1CC(=O)N(c2ccc3c(c2)OCCO3)C1 (stereo not given),4%,/,-27%,/,-22%,-10%,/,
CC(=O)OCC1=C(C(=O)O)N2C(=O)C(NC(=O)Cn3nc(C(F)F)c(Cl)c3C)C2SC1 (stereo not given),/,20µM*,0%,28µM*,?,50µM*,60*,
O=c1c2ccccc2nc2c3ccccc3c(NCc3ccccn3)nn12,6%,?,?,?,17%,-11%,48*,Pol kappa inh-2=27*
N#Cc1c(/N=C/c2ccc(-c3ccc(C(=O)O)c(Cl)c3)o2)sc2c1CCCC2,7%,22µM*,-10%,/,-20%,-33%,?,
CN(C)C1CCC(CC2CCc3ccccc32)CC1 (stereo not given),/,/,6%,/,18%,-5%,/,
N#C/C(=C(/O)COc1ccc(Cl)cc1)c1nc2ccccc2s1,4%,5%,-3%,-20%,16%,-6%,/,GALK inh confirm=?;Redox cycling=1%;HEK293 viability=-12%
Cc1cccc(Oc2ccc3c(c2)Oc2ccccc2NC3=O)c1,/,50µM*,-21%,13µM*,71µM*,?,?,
O=C(O)C/C(=C\c1ccc(N2CCOCC2)c([N+](=O)[O-])c1)c1nc2ccccc2s1,3%,32µM*,-6%,?,-23%,?,/,Pol kappa inh-2=?
Cc1ccc[n+](CC(=O)Nc2c(Cl)cc(Cl)cc2Cl)c1,-3%,-3%,10%,21%,141%,-2%,/,
COC(=O)c1ccc(NS(=O)(=O)c2ccc3[nH]c(=O)oc3c2)cc1,?,25µM*,-10%,35µM*,45µM*,?,?,
C[C@H](C(=O)O)c1ccc2cc(O)ccc2c1,7%,/,/,/,/,?,/,
Cc1cc2nnc(SCC(=O)Nc3ccc(F)c(Cl)c3)n2c2ccccc12,/,-11%,1%,0%,16%,0%,/,
CCOc1ccc2[nH]c(=O)c(C(c3nnnn3Cc3ccco3)N3CCN(C)CC3)cc2c1 (stereo not given),3%,-20%,1%,2%,68%,9%,/,GALK inh confirm=-6%;Redox cycling=3%;HEK293 viability=0%
CSc1ccc(/C=C2\CCn3c2nc2cc(C(=O)O)ccc2c3=O)cc1,/,50µM*,?,-2%,92%,-10%,?,
CCOC(=O)c1sc(NC(=O)c2ccc3nc[nH]c3c2)nc1C,/,?,-30%,?,?,-25%,?,
Cc1c(Cl)cnc(NC(=O)COC(=O)[C@@H](NC(=O)c2ccco2)C(C)C)c1Cl,-7%,50µM*,-20%,/,?,-17%,?,Pol kappa inh-2=?
Cn1nnnc1SCC(=O)c1ccco1,-11%,5%,-5%,?,-1%,-1%,/,
SMILES,TDP1 block,Pol eta inh-1,FEN1 inhibitor,Pol beta inh,Pol iota inh,Pol kappa inh-1,Pol eta inh-2,others
O=C(O)CCCN1C(=O)/C(=C\c2ccco2)SC1=S,22µM*,20µM*,32µM*,20µM*,7.1µM*,11µM*,48*,Pol kappa inh-2=42*
Cc1ccccc1NCC(=O)N=Nc1c(O)[nH]c2ccc([N+](=O)[O-])cc12,5%,-9%,-3%,9%,44%,-29%,/,
COC(=O)/C(=C/Nc1ccccc1)[N+](=O)[O-],2%,-2%,-1%,0%,7%,-4%,/,
COc1ccc(NC(=O)C2=C(C)Nc3nc(SCc4ccccc4)nn3C2c2cc(OC)ccc2OC)cc1 (stereo not given),-3%,-19%,26%,-2%,24%,2%,/,
Cc1ccc(CCNc2nc3ccccc3c3nc(-c4ccccc4)nn23)cc1,-1%,-17%,3%,36%,47%,11%,/,
COc1ccc(C/C(O)=C(\C#N)c2nc3ccccc3s2)cc1,9%,-16%,10%,10%,32%,-4%,/,GALK inh confirm=42µM*;Redox cycling=-3%;HEK293 viability=-9%

# Source: PubChem BioAssay
